Results filed as inconclusive are left out. A call without a number means that no potency is given here. A number with no mark means an inactive call. Calls of active or inactive are those of the source. Unless noted, calls follow the shape of the full dose curve.
Legend:
[1] = qHTS assay to identify small molecule antagonists of the vitamin D receptor (VDR) signaling pathway - cell viability counter screen (AID 743225; active = well fitted curve in the direction sought with a large enough effect in the repeat runs; an effect the other way counts as inactive or inconclusive; also: nearly all actives have a fitted effect of over 50% in size)
How it was run: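 Cells (VDR-UAS-bla HEK 293T) are plated, rested 4 h at 37C, dosed with compound and 3 nM final 1-alpha,25-dihydroxy vitamin D3, and incubated 16 h. Viability is taken from CellTiter-Glo luminescence in the reporter wells.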

[2] = qHTS assay to identify small molecule agonists of the NFkB signaling pathway (AID 1159509; active = well fitted curve in the direction sought with a large enough effect in the signal ratio in the repeat runs, not every such curve was filed as active; the % refers to the signal ratio; also: series mostly up to about 61 µM)
How it was run: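 Pathway activation was measured in ME-180 cells stably expressing beta-lactamase under NF-kB response element control. Substrate cleavage was read as the 460/530 nm emission shift after 5 hr compound incubation.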

[3] = qHTS assay to identify small molecule agonists of the NFkB signaling pathway - cell viability counter screen (AID 1159515); also: series mostly up to about 61 µM; nearly all actives have a fitted effect of over 55% in size
How it was run: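 Counter screen run alongside the NFkB-bla agonist assay: ME-180 reporter cells exposed to compounds for 5 hr, then lysed with CellTiter-Glo in the same wells. Luminescence, read after 30 min, reflects viable cells.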

[4] = qHTS assay to identify small molecule agonists of the endoplasmic reticulum stress response signaling pathway (AID 1159516; active = well fitted activation curve with a large enough effect in the signal ratio in the repeat runs, not every such curve was filed as active; the % refers to the signal ratio)
How it was run: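 For this screen, HeLa cells stably carrying beta-lactamase under the ER stress response element received test compounds, positive controls or DMSO for 5 hr at 37 C; B/G FRET substrate was then added and dual-wavelength emission recorded.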

[5] = qHTS assay to identify small molecule antagonists of the retinoid-related orphan receptor gamma (ROR-gamma) signaling pathway - cell viability counter screen (AID 1159520; active = well fitted curve in the direction sought with a large enough effect in the repeat runs; an effect the other way counts as inactive or inconclusive; also: nearly all actives have a fitted effect of over 50% in size)
How it was run: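 Cytotoxicity was read from cellular ATP (CellTiter-Glo luminescence) after 16 hr at 37 C with 1 uM doxycycline induction. The inducer was added 2 hr after compound transfer to Tet-on ROR gamma CHO cells.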

[6] = qHTS assay to identify small molecule agonists of the AP-1 signaling pathway - cell viability counter screen (AID 1159525); also: nearly all actives have a fitted effect of over 55% in size
How it was run: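 Intracellular ATP by Cell Titer Glo luminescence (30 min, RT) in the same ME-180 AP-1-bla wells after the 5 h compound exposure at 37 °C. Normalised to tetra n-octyl ammonium bromide and DMSO controls.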

[7] = qHTS assay to identify small molecule agonists of the AP-1 signaling pathway (AID 1159526)
[8] = target: Retinoic acid receptor RXR-alpha (Homo sapiens) (UniProt P19793); assay: qHTS assay to identify small molecule agonists of the RXR signaling pathway (AID 1159527); also: nearly all actives have a fitted effect of over 35% in size
How it was run: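 qHTS of the Tox21 10K library in GeneBLAzer RXR-alpha HEK 293T cells carrying a beta-lactamase reporter […]; 16 hr treatment, 9-cis retinoic acid as agonist control, FRET read-out.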

[9] = target: Nuclear receptor ROR-gamma (Homo sapiens) (UniProt P51449); assay: qHTS assay to identify small molecule antagonists of the retinoid-related orphan receptor gamma (ROR-gamma) signaling pathway (AID 1159521; active = well fitted curve in the direction sought with a large enough effect in the repeat runs; an effect the other way counts as inactive or inconclusive; also: nearly all actives have a fitted effect of over 50% in size; also: potency is read from the fitted curve at half-maximal effect)
How it was run: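 RORγ antagonism is scored from reduced reporter luminescence in Tet-on CHO cells. Induction used 1 uM final doxycycline hyclate for 16 h at 37 C, following a 2 h compound exposure.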

Sequence of Retinoic acid receptor RXR-alpha (Homo sapiens) (P19793 whole entry, looked up): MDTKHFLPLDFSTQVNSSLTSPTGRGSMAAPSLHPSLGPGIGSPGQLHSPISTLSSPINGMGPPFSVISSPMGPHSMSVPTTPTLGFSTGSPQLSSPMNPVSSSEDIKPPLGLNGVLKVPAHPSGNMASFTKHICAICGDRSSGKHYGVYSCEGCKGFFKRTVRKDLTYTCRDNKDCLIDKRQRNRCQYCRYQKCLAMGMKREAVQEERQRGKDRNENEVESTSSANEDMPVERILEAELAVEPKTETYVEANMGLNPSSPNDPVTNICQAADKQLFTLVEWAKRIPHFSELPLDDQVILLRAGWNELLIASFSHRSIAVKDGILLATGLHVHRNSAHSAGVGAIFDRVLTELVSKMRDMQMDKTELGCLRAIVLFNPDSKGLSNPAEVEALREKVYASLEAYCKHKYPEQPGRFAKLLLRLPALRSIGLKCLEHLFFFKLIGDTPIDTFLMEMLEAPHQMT

SMILES | Potency [1] | outcome [2] | outcome [3] | outcome [4] | Potency [5] | outcome [6] | outcome [7] | Potency [8] | Potency [9] | activity, negative = cytotoxicity [5] | viability change, negative = cytotoxic [6] | activation [7] | activation [8]
CC(=O)OCC(=O)[C@@]12OC(C)(C)O[C@@H]1C[C@H]1[C@@H]3C[C@H](F)C4=CC(=O)C=C[C@]4(C)[C@@]3(F)[C@@H](O)C[C@@]12C | inactive | inactive | inactive | inactive | inactive | inactive | inactive | inactive | – | – | – | – | –
CCCOc1ccc(S(=O)(=O)N2CCN(CC)CC2)cc1-c1nc2c(CC)n(Cc3ccccn3)nc2c(=O)[nH]1 | inactive | inactive | inactive | inactive | inactive | inactive | inactive | – | – | – | – | – | –
C[C@]12CCC(=O)C=C1C=C[C@@H]1[C@@H]2CC[C@@]2(C)[C@H]1CC[C@@]21CCC(=O)O1 | inactive | inactive | inactive | inactive | inactive | inactive | – | inactive | – | – | – | – | –
CCCCCCCCSCCO | inactive | inactive | inactive | inactive | inactive | – | inactive | inactive | inactive | – | – | – | –
N#C/C(=C1\SCC(c2ccccc2Cl)S1)n1ccnc1 (centres undefined) | inactive | inactive | inactive | inactive | inactive | inactive | inactive | – | – | – | – | – | –
CC1=NN(c2ccc(C(=O)O)cc2)C(=O)C1 | inactive | inactive | inactive | inactive | inactive | inactive | inactive | – | – | – | – | – | –
NCC1CCCC(CN)C1 (centres undefined) | inactive | inactive | inactive | inactive | inactive | – | inactive | – | – | – | – | – | –
CN(C(=O)C(Cl)Cl)c1ccc(OC(=O)c2ccco2)cc1 | inactive | inactive | inactive | inactive | inactive | – | inactive | – | – | – | – | – | –
O=S1OCCO1 | inactive | inactive | inactive | inactive | inactive | – | inactive | inactive | – | – | – | – | –
O=C(N[C@@H](c1ccccc1)[C@@H]1CCCCN1)c1cccc(C(F)(F)F)c1Cl | – | inactive | inactive | inactive | inactive | inactive | – | – | – | – | – | – | –
CCCCCCCC/C=C\CCCCCCCC(=O)OC(CO)CO | – | inactive | inactive | inactive | inactive | inactive | inactive | inactive | – | – | – | – | –
CC(C)(CCl)c1ccccc1 | inactive | inactive | inactive | inactive | – | inactive | inactive | – | inactive | – | – | – | –
COc1cc2c(cc1OC)-c1cc(=Nc3c(C)cc(C)cc3C)n(C)c(=O)n1CC2 | inactive | inactive | inactive | inactive | inactive | inactive | inactive | – | – | – | – | – | –
CO[C@@]12[C@H](COC(N)=O)C3=C(C(=O)C(C)=C(N)C3=O)N1C[C@@H]1N[C@@H]12 | inactive | inactive | inactive | inactive | – | inactive | inactive | – | inactive | – | – | – | –
CCn1nc(C)c2c1C(=O)NCC(c1ccc(O)cc1)=N2 | inactive | inactive | inactive | inactive | inactive | inactive | inactive | inactive | – | – | – | – | –
CC1(C)C(=O)N(Br)C(=O)N1Cl | inactive | inactive | inactive | inactive | – | – | – | inactive | – | – | – | – | –
CC(CCc1ccc2c(c1)OCO2)NN (centres undefined) | inactive | inactive | inactive | inactive | inactive | inactive | inactive | inactive | – | – | – | – | –
CN1CCN(c2c(F)cc3c(=O)c(C(=O)O)cn4c3c2OCN4C)CC1 | inactive | inactive | inactive | inactive | – | – | – | – | – | 0.283% [at 19 µM] | 12.5% [at 15.8 µM] | 4.3% [at 15.8 µM] | 9.65% [at 15.8 µM]
CCCCCCCCCCCCCCC[C@H](O)[C@@H](N)CO | inactive | inactive | inactive | inactive | – | – | inactive | – | inactive | – | – | – | –
CCC(=O)Oc1ccc(/C(CC)=C(\CC)c2ccc(OC(=O)CC)cc2)cc1 | inactive | inactive | inactive | inactive | inactive | inactive | inactive | – | – | – | – | – | –
CC1(C)C2=CCCC(C)(C)[C@]23CC[C@H]1C3 | – | inactive | inactive | inactive | inactive | – | inactive | inactive | – | – | – | – | –
OCC1CC=CCC1 (centres undefined) | inactive | inactive | inactive | inactive | – | inactive | inactive | – | inactive | – | – | – | –
COC(=O)[C@@H]1CC2=CC(=O)CC[C@]2(C)[C@@]23O[C@@H]2C[C@@]2(C)[C@@H](CC[C@@]24CCC(=O)O4)[C@H]13 | inactive | inactive | inactive | inactive | inactive | inactive | inactive | – | – | – | – | – | –
CCCCC(=O)O[C@]1(C(=O)CO)[C@@H](C)C[C@H]2[C@@H]3CCC4=CC(=O)C=C[C@]4(C)[C@@]3(F)[C@@H](O)C[C@@]21C | inactive | inactive | inactive | inactive | – | inactive | – | – | 30.6 µM (active) | – | – | – | –
O=C(CCCCCCCCC#CI)Oc1ccccc1 | inactive | inactive | inactive | inactive | inactive | inactive | inactive | – | – | – | – | – | –
CC(C)(C)CC(C)(C)c1ccc(OCCO)cc1 | – | inactive | inactive | inactive | – | – | inactive | – | 19.2 µM (active) | – | – | – | –
CC1=C(C=O)C(C)(C)CCC1 | inactive | inactive | inactive | inactive | inactive | inactive | inactive | inactive | – | – | – | – | –
CC(CCO)CCc1ccccc1 (centres undefined) | inactive | inactive | inactive | inactive | inactive | inactive | inactive | – | – | – | – | – | –
COC(OC)(C(=O)c1ccccc1)c1ccccc1 | inactive | inactive | inactive | inactive | inactive | inactive | inactive | inactive | – | – | – | – | –

Source: PubChem BioAssay (Tox21)
